# V-ATPase pHluor: yeast V-ATPase proton transport regulation by pHLuorin | S. cerevisiae, pHLuorin cytosolic pH fluorescence | response, % at 10 µM | 350,000 compounds, 0.37% hits | AID 504577; in the data active = response mostly above about 7.3%, no sharp cut-off; inactive = mostly below about 5.4%; also: actives read high
# GC-B act: GC-B (human) receptor activation | P20594 | HEK293-GC-B cells, CNP EC30, cGMP TR-FRET; 0% at EC30 CNP, 100% saturating CNP | activation, % at 10 µM | 370,000 compounds, 0.11% hits | AID 1920062;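 active = activation at 10 µM reaching about 35% in either raw or pattern-adjusted values, limit read from the data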
# PG9 binder: PG9 antibody binding by small molecule | TR-FRET gp120-PG9 antibody binding | inhibition, % at 6.7 µM | 360,000 compounds, 0.43% hits; in the data active = inhibition above about 8.5%
# NR1D1 modulator: modulates human Rev-erb alpha binding to DNA | P20393 | Rev-erbα–FITC-DNA binding, fluorescence polarization, 90 min | activity, % at 10 µM | 370,000 compounds, 0.79% hits | AID 1259318;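 active = activity above about 14%, limit read from the data; passing the limit was not always enough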;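 also: 0% = DMSO wells with 35 nM protein and 100% = DMSO wells with 750 nM protein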
# GC-A act: GC-A (human) enzyme activation. P16066. HEK293 GC-A cells, cGMP TR-FRET, EC30 ANP; 0% at EC30 ANP, 100% saturating ANP. activation, % at 10 µM. 370,000 compounds, 0.14% hits. AID 1671463; in the data active = activation above about 40%
# PG9 bind confirm: PG9 antibody binding, confirmed. shares compounds with PG9 binder. TR-FRET PG9 antibody binding, biochemical. inhibition, % at 6.7 µM. 1,500 compounds, 90% hits; in the data active = inhibition above about 9%
# PGV04 Ab binding: PGV04 control antibody binding, counter-screen; TR-FRET PGV04 antibody-gp120 binding, biochemical; inhibition, % at 6.7 µM; shares compounds with PG9 binder; AID 651604; 1,500 compounds, 95% hits; in the data active = inhibition above about 9.5%
# PG9 binder DR: PG9 antibody binding, dose response | shares compounds with PG9 binder | TR-FRET PG9 antibody-gp120 binding inhibition | IC50, µM | 95 tested, under 10 active | AID 651848; in the data active = IC50 below about 10 µM
# PGV04 binding DR: binds control antibody PGV04 in PG9 counter-screen; TR-FRET binding to control antibody PGV04; IC50, µM; shares compounds with PG9 binder; 95 compounds, 20% hits
# PG126 binding DR: PG126 binding, dose response counter-screen | shares compounds with PG9 binder | TR-FRET binding to antibody PG126, counterscreen | IC50, µM | 95 compounds, 20% hits
# Rev-erbA confirm: Rev-erb alpha (human) modulation, hit confirmation. shares compounds with NR1D1 modulator. Rev-erb alpha FITC-DNA binding, fluorescence polarization, 90 min. activation, % at 25 µM. 3,000 compounds, 61% hits. AID 1259319;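 active = activation at or above a set limit, or at least 3 SD above the negative control mean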;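 also: 0% = 35 nM protein with DMSO and 100% = 750 nM protein high control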
# RORg DNA counter: counter-screen for Rev-erb alpha modulators: RORgamma DNA binding; shares compounds with NR1D1 modulator; purified RORgamma protein-FITC-DNA binding, fluorescence polarization; IC50, µM; 910 compounds, 8% hits;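 active = Compounds whose fitted half-maximal concentration for disrupting protein-DNA binding is below 10 micromolar; the record names Rev-erb in its text, so the target is in doubt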
# * hit, by the source's call; i = inactive; nt = not tested or not shown. This is a sample that favours compounds with a hit; in the whole collection about 1.6% have one here. Rule as the data show it, unless noted: active = IC50 below about 9 µM; inactive = the rest.
SMILES,V-ATPase pHluor,GC-B act,PG9 binder,NR1D1 modulator,GC-A act,PG9 bind confirm,PGV04 Ab binding,Rev-erbA confirm,others
Cc1ccc(NC(=O)CN(C)C(=O)COc2ncnc3ccc(Br)cc23)cc1,3.3,-4.7,21.5*,21.2*,-1.9,9.1*,7.9,16.7*,PG9 binder DR=i;PGV04 binding DR=i;PG126 binding DR=i
Cc1ccc(-c2nc3ncccc3o2)cc1NC(=O)COc1ccccc1,3.1,-2.3,9.1*,21.8*,2.2,12.6*,18.1*,9.3,
CCOC(=O)c1ccc2c(c1)nc(SCC(=O)c1ccco1)n2CC,-1.6,30.5,-0.4,-6.4,22.3,nt,nt,nt,
CN(CC#Cc1ccccc1)C(N)=NC(=O)/C=C/c1cccc(C(F)(F)F)c1,nt,1.0,nt,-2.4,-2.5,nt,nt,nt,
Cc1ccc(-c2cc3ncc(C#N)c(N)n3n2)cc1,-0.8,6.2,36.7*,47.1*,1.1,48.0*,63.2*,11.6,
Cc1ccc2[nH]c(=O)c(COC(=O)c3cccs3)cc2c1,5.1,4.2,17.8*,33.2*,15.6,49.8*,66.2*,20.8*,
CCOC(=O)CSc1nc2cc(OCC)ccc2cc1C#N,2.7,-3.9,27.9*,82.9*,1.4,37.6*,58.2*,72.1*,RORg DNA counter=>40
CCCCOc1ccc(-c2c(C#N)c(N)nc(SCC(N)=O)c2C#N)cc1,3.6,-9.1,-2.4,-1.9,7.8,nt,nt,nt,
Cc1cc(-n2c(SCC(=O)NCCC3=CCCCC3)nc3n[nH]c(C)c3c2=N)ccc1Cl,-3.9,-17.4,41.3*,45.2*,-36.2,46.1*,57.9*,21.0*,
N#CCC[C@H]1CC[C@]2(CCCN(S(=O)(=O)c3ccccc3)C2)O1,nt,7.0,nt,5.0,5.0,nt,nt,nt,
COc1ccccc1Cc1c(-c2ccc(C)cc2)nc2c(C)cc(Br)cn12,nt,-0.6,3.5,6.6,1.6,nt,nt,nt,
Cc1cccc(C)c1NC(=O)CSc1nc(C)c(CC(=O)c2ccc(Br)cc2)c(C)c1C#N,-3.0,-6.9,26.4*,140.7*,19.8,52.6*,69.7*,77.8*,
Cc1ccc2nc(SCC(=O)NCc3cccs3)c(C#N)cc2c1,0.7,-7.0,15.2*,46.8*,25.3,37.3*,48.6*,21.7*,
CC(C)C[C@H]1COc2cccc(F)c2S(=O)(=O)N1Cc1cn(Cc2ccc(Cl)cc2)nn1,nt,8.2,nt,-7.3,2.4,nt,nt,nt,
Cc1cc(C)c2c(N)c(C(=O)Nc3ccccc3Br)sc2n1,6.1,-8.8,9.1*,38.3*,9.1,23.3*,38.2*,27.9*,
CCOC(=O)c1oc2cc(OCC(N)=O)ccc2c(=O)c1-c1ccc(OC)c(OC)c1,-0.3,0.3,0.7,0.3,0.8,nt,nt,nt,
COC(=O)CSc1nc2cc(OC)ccc2cc1C#N,-4.2,-3.5,1.9,6.5,0.8,nt,nt,nt,
CCCCCCn1c(SCC(=O)Nc2cc(C)on2)nc2ccccc2c1=O,-0.5,-1.4,30.9*,41.2*,7.7,23.2*,31.9*,18.1*,
CC(=O)NC1CCCCN(Cc2cccc(F)c2)C1=O (stereo unspecified),nt,2.7,nt,-3.7,0.7,nt,nt,nt,
Cc1cc(NC(=O)CSc2nc3ccccc3c(=O)n2Cc2ccc(F)cc2)no1,-3.3,16.1,41.6*,52.5*,11.4,62.4*,65.4*,26.5*,
O=S1(=O)c2ccc(N3CC[C@H](O)C3)cc2O[C@H]2CCN1C2,nt,-1.3,nt,2.8,-1.8,nt,nt,nt,
Cc1ccc2nc(NC(=O)c3cccs3)sc2c1,-1.9,-23.1,-3.1,1.6,1.1,nt,nt,nt,
CCOC(=O)N1CCN(C(=O)C[C@H]2C[C@@]3(C(=O)OC)C(=C[C@H](COCc4ccccc4)O[C@@H]3C)N(Cc3ccc(Cl)cc3Cl)C2=O)CC1,nt,3.0,nt,-0.7,0.0,nt,nt,nt,
COc1cccc(-c2ccc(C#N)c(SCC(=O)NCCc3cccc(Cl)c3)n2)c1,-0.1,-11.2,22.2*,34.1*,-28.7,23.9*,43.3*,23.3*,
O=C(O)CSc1nc2c(cnn2-c2ccccc2)c(=O)n1-c1ccc(Br)cc1,1.1,7.2,-1.8,-1.0,3.0,nt,nt,nt,
SMILES,V-ATPase pHluor,GC-B act,PG9 binder,NR1D1 modulator,GC-A act,PG9 bind confirm,PGV04 Ab binding,Rev-erbA confirm,others
O=C(c1cc([N+](=O)[O-])ccc1N1CCOCC1)N1CCCCC1,-3.8,2.9,-2.2,0.4,4.2,nt,nt,nt,
Cc1ccc(Cl)cc1-n1c(SCC(=O)NCCC2=CCCCC2)nc2n[nH]c(C)c2c1=N,1.1,-2.3,14.3*,29.1*,-14.0,14.9*,19.9*,14.9,
Cn1c(NC(=O)c2cccc(Cn3cc(Cl)cn3)c2)nc2ccccc21,5.5,1.5,50.8*,25.1*,0.5,37.0*,53.3*,0.8,
CCCCCCC/C=C(\C)[C@@H](O)[C@@H](C)C(=O)N1CCC[C@@H]1C(=O)O,nt,-0.2,nt,-3.7,1.1,nt,nt,nt,
COc1cc(C2C(C#N)=C(N)Oc3cc(N(C)C)ccc32)cc2c1OCO2 (stereo unspecified),-0.8,-7.5,-1.9,17.4,-14.8,nt,nt,nt,
Cc1ccc(-c2nc3ncccc3o2)cc1NC(=O)c1cc2ccccc2o1,3.7,5.6,8.9*,18.9*,2.2,11.8*,34.7*,-0.2,
Cc1cc(OCC(=O)Nc2cccnc2)c2c(C)c(C)c(=O)oc2c1,-1.4,-7.0,15.0*,19.1*,1.2,14.0*,16.3*,-0.4,
COc1ccc(NC(=O)COC(=O)c2cc(SC)ccc2Cl)c(OC)c1,-1.4,-1.1,18.2*,34.4*,-0.1,30.3*,44.8*,29.5*,
Cc1cc(NC(=O)CSc2nc3c(C)cccc3cc2C#N)no1,-1.5,-0.2,27.1*,83.2*,-1.8,43.2*,71.6*,53.1*,RORg DNA counter=>40
c1ccc(-c2nn3nnnc3c3ccccc23)cc1,-0.4,-4.4,0.0,0.2,-5.3,nt,nt,nt,
O=C(Nc1ccccn1)c1cc(-c2ccc(Cl)s2)nc2ccccc12,-0.8,2.0,-0.8,0.1,-3.9,nt,nt,nt,
